Entries with a potency or affinity are not part of this list. Calls of active or inactive are those of the source. The rule behind the calls is not given here.
Test: toxicity to HepG2 liver cells – cell-based, plate reader, dry powder, set 6, cytotoxicity control, dose response (AID 743311)
Conditions: series mostly up to 26 µM

SMILES | outcome
Cc1cccc(OCCn2cnc3ccccc32)c1 | inactive
Cc1cccc(OCCn2c(=S)[nH]c3c(F)cccc32)c1 | inactive
CC(C)(C)c1ccc(OCCn2cnc3ccccc32)cc1 | inactive
Fc1ccc2c(c1)[nH]c(=S)n2CCOc1ccccc1 | inactive
CC(C)(C)c1ccc(OCCn2c(CO)nc3ccccc32)cc1 | inactive
Cc1cccc(OCCn2c(=S)[nH]c3ccc(C(F)(F)F)cc32)c1 | inactive
CC(C)Oc1cccc(OCCn2cnc3ccccc32)c1 | inactive
CCSc1nc2ccccc2n1CCOc1ccccc1 | inactive
Clc1ccc(OCCn2cnc3ccccc32)c(Cl)c1 | inactive
c1ccc2c(c1)ncn2CCOc1ccc2c(c1)CCC2 | inactive
Cc1cc2ncn(CCOc3ccccc3)c2cc1C | inactive
COc1ccccc1OCCn1c(SC)nc2ccccc21 | inactive
Fc1cccc2c1[nH]c(=S)n2CCOc1ccccc1 | inactive
Clc1ccc(OCCn2cnc3ccccc32)cc1 | inactive
Cc1ccc(C(C)C)c(OCCn2c(NC#N)nc3ccccc32)c1 | inactive
Clc1ccccc1OCCn1cnc2ccccc21 | inactive
Cc1ccccc1OCCn1cnc2ccccc21 | inactive
CSc1nc2ccccc2n1CCOc1ccccc1 | inactive
Cc1ccc(OCCn2cnc3ccccc32)c(C(C)C)c1 | inactive
COc1cc(C)ccc1OCCn1cnc2ccccc21 | inactive
Cc1cccc(OCCn2c(=S)[nH]c3ccccc32)c1 | inactive
